Experimental findings from PubChem BioAssay (NCI) are described below.

This is part of a sample that, as a whole, favours compounds with a hit. Of some 83,000 tested, about 20% had one in any assay.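 48-hour exposure, single concentration, 96-well plates; percent growth endpoint where 0 means no net growth. Active: below 10.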 Values without a mark were called inactive. Activity calls are given as the source filed them.

What all share (assay): NCI-60 one-dose screen, 48 h (100 = growth as untreated, 0 = no growth, -100 = all killed)
One assay relates to K-562 leukemia. The conditions noted are these: 10 µM unless noted.
The next assay relates to MALME-3M melanoma. As to conditions: 10 µM unless noted.
Another assay has as its system MDA-MB-231 breast. As to conditions: 10 µM unless noted.
For a further assay, the system named is RXF 393 renal. As to conditions: 10 µM unless noted.
A further assay concerns SF-268 CNS. As to conditions: 10 µM unless noted.
A further assay relates to SF-295 CNS. The conditions noted are these: 10 µM unless noted.
A further assay concerns SF-539 CNS. The conditions noted are these: 10 µM unless noted.
The subject of a further assay is UACC-257 melanoma. The conditions noted are these: 10 µM unless noted.
Another assay deals with HT29 colon. As to conditions: 10 µM unless noted.
A further assay relates to SNB-75 CNS. The conditions noted are these: 10 µM unless noted.
For another assay, the system named is SNB-19 CNS. The conditions noted are these: 10 µM unless noted.
A further assay has as its system U251 CNS. The conditions noted are these: 10 µM unless noted.
The next assay relates to PC-3 prostate. As to conditions: 10 µM unless noted.
Another assay has as its system SK-MEL-5 melanoma. The conditions noted are these: 10 µM unless noted.
The next assay has as its system UACC-62 melanoma. The conditions noted are these: 10 µM unless noted.
The subject of another assay is LOX IMVI melanoma. The conditions noted are these: 10 µM unless noted.
In the next assay the test system is SK-MEL-28 melanoma. As to conditions: 10 µM.
The subject of another assay is SK-MEL-2 melanoma. The conditions noted are these: 10 µM unless noted.
For the next assay, the system named is M14 melanoma. As to conditions: 10 µM unless noted.
The next assay has as its system HCT-15 colon. The conditions noted are these: 10 µM unless noted.

On to `COc1cc(C(=O)O/N=C(\N)Cc2cccc3ccccc23)cc(OC)c1OC`, for which the growth was -43.2% (active) with K-562 leukemia; -85.9% (active) with MALME-3M melanoma; -46.6% (active) with MDA-MB-231 breast; 7.59% (active) with RXF 393 renal; 17.6% in the assay on SF-268 CNS; -84.6% (active) in the assay on SF-295 CNS. Also, the growth in the assay on SF-539 CNS is -88.7% (active); in the assay with UACC-257 melanoma it was -89.3% (active); in the assay with HT29 colon, -74.3% (active); in the assay with SNB-75 CNS, -19.4% (active); in the assay with SNB-19 CNS it was 68.2%; in the assay on U251 CNS, -67.8% (active). Besides, the growth was 27.6% in the assay on PC-3 prostate; -97.9% (active) in the assay on SK-MEL-5 melanoma; -88.3% (active) with UACC-62 melanoma; -81.9% (active) in the assay on LOX IMVI melanoma; -97% (active) in the assay with SK-MEL-28 melanoma; -80.9% (active) in the assay on SK-MEL-2 melanoma.
As for `COc1cc([C@@H]2NC(=O)NC(C)=C2C(=O)Nc2nc(-c3ccc(Cl)cc3)cs2)ccc1O`, the growth with K-562 leukemia was 99.9%; in the assay with MALME-3M melanoma, 95.4%; in the assay with MDA-MB-231 breast it was 92.6%; in the assay on SF-268 CNS it was 94%; with SF-295 CNS, 98.2%; in the assay on SF-539 CNS, 95.7%. For the same compound, the growth with UACC-257 melanoma is 104%; in the assay on M14 melanoma, 94.2%; in the assay with HCT-15 colon, 100%; in the assay on HT29 colon, 108%; with SNB-75 CNS it was 87.3%; with SNB-19 CNS it was 113%. Moreover, the growth in the assay with U251 CNS is 97.9%; in the assay on PC-3 prostate it was 88.9%; in the assay on UACC-62 melanoma, 91.6%; in the assay on LOX IMVI melanoma, 94.2%; with SK-MEL-28 melanoma it was 110%; with SK-MEL-2 melanoma, 105%.
Regarding `CC(=O)n1cc(-c2c[nH]c3ccccc23)c(-c2ccc(Cl)cc2)n1`, the growth with K-562 leukemia is 94.3%; in the assay on MALME-3M melanoma it was 87.2%; in the assay with RXF 393 renal, 80.6%; in the assay on SF-268 CNS, 86.5%; in the assay with SF-295 CNS, 75.3%; with SF-539 CNS, 81.7%. The growth was 103% in the assay on UACC-257 melanoma; 76.1% in the assay with M14 melanoma; 80.9% in the assay on HCT-15 colon; 95.9% in the assay on HT29 colon; 80.9% in the assay on SNB-75 CNS; 112% in the assay with SNB-19 CNS. The growth is 74.9% in the assay on U251 CNS; 81.5% with PC-3 prostate; 78.8% in the assay with SK-MEL-5 melanoma; 93.5% with UACC-62 melanoma; 86.8% with LOX IMVI melanoma; 93.7% with SK-MEL-28 melanoma. The growth with SK-MEL-2 melanoma is 97.6%.
In the case of `Nc1ccc(C2c3ccccc3Oc3ccccc32)cc1`, the growth in the assay on K-562 leukemia is 82.3%; in the assay with MALME-3M melanoma, 106%; with MDA-MB-231 breast, 104%; in the assay with SF-268 CNS, 102%; in the assay with SF-295 CNS, 89%; in the assay on SF-539 CNS, 111%. Further, the growth was 102% in the assay on UACC-257 melanoma; 107% in the assay with M14 melanoma; 99.2% with HCT-15 colon; 99.3% in the assay with HT29 colon; 84.5% in the assay on SNB-75 CNS; 105% in the assay on SNB-19 CNS. Also, the growth is 93.3% with U251 CNS; 90% in the assay with PC-3 prostate; 94.8% in the assay on UACC-62 melanoma; 90.8% in the assay with LOX IMVI melanoma; 114% in the assay with SK-MEL-28 melanoma; 110% in the assay with SK-MEL-2 melanoma.
As for `COc1ccc(-n2c(C(O)c3ccccc3)nn(CN3CCOCC3)c2=S)cc1` (stereo unspecified), the growth in the assay with K-562 leukemia was 110%; in the assay with MALME-3M melanoma it was 104%; in the assay with MDA-MB-231 breast, 97.6%; with SF-268 CNS it was 103%; with SF-295 CNS, 79.7%; in the assay with SF-539 CNS it was 102%. In addition, the growth was 105% in the assay on UACC-257 melanoma; 95.2% with M14 melanoma; 113% in the assay with HCT-15 colon; 109% in the assay on HT29 colon; 87.4% with SNB-75 CNS; 92.7% with SNB-19 CNS. The growth with U251 CNS was 95.2%; in the assay on PC-3 prostate, 101%; in the assay on SK-MEL-5 melanoma it was 112%; with UACC-62 melanoma it was 95.8%; in the assay with LOX IMVI melanoma, 95.4%; in the assay on SK-MEL-28 melanoma, 89.2%. Also, the growth in the assay with SK-MEL-2 melanoma is 95.2%.
Take `Cc1ccc(S(=O)c2ccc([N+](=O)[O-])c3nonc23)cc1` (stereo unspecified): the growth was 38.9% with K-562 leukemia; 81.2% in the assay on MALME-3M melanoma; 111% with RXF 393 renal; 105% in the assay with SF-268 CNS; 119% in the assay on SF-295 CNS; 106% in the assay with SF-539 CNS. For the same compound, the growth is 100% in the assay on UACC-257 melanoma; 104% in the assay on M14 melanoma; 66.5% with HCT-15 colon; 93.8% in the assay with HT29 colon; 112% with SNB-75 CNS; 117% in the assay with SNB-19 CNS. Further, the growth with U251 CNS was 96.4%; in the assay on PC-3 prostate, 92.6%; in the assay on SK-MEL-5 melanoma, 100%; in the assay on UACC-62 melanoma, 108%; with LOX IMVI melanoma, 73.6%; in the assay with SK-MEL-28 melanoma, 105%. Also, in the assay with SK-MEL-2 melanoma, the growth was 112%.
As for `CCOC(=O)c1c2c(n3cccc(Cl)c13)C(=O)c1ncccc1C2=O`, the growth in the assay with K-562 leukemia was 62.3%; with MALME-3M melanoma, 42.7%; with MDA-MB-231 breast, 24.9%; with SF-268 CNS, 41.1%; in the assay with SF-295 CNS, 63.9%; in the assay on SF-539 CNS, 77.2%. The growth was 60.8% in the assay with UACC-257 melanoma; 25.6% with HCT-15 colon; 69.3% with HT29 colon; 78.2% in the assay on SNB-75 CNS; 45.9% in the assay on SNB-19 CNS; 36% in the assay on U251 CNS. In addition, the growth with PC-3 prostate was 53%; in the assay with UACC-62 melanoma, 55.9%; in the assay on LOX IMVI melanoma, 27.3%; in the assay on SK-MEL-28 melanoma, 87.5%; with SK-MEL-2 melanoma it was 103%.
Regarding `COC(=O)/C(=C\c1c(C)[nH]c2ccccc12)S(=O)(=O)c1ccccc1`, the growth is 14.4% with K-562 leukemia; 45.8% in the assay with MALME-3M melanoma; 90% with MDA-MB-231 breast; 2.87% (active) in the assay on SF-268 CNS; 16.6% with SF-295 CNS; -24.3% (active) in the assay on SF-539 CNS. Further, the growth with UACC-257 melanoma was 29.4%; with M14 melanoma, 33.7%; in the assay on HCT-15 colon, 23.8%; with HT29 colon it was 9.54% (active); in the assay on SNB-75 CNS it was -8.87% (active); with SNB-19 CNS it was 19.1%. The growth with U251 CNS is 25.7%; with PC-3 prostate, -1.81% (active); in the assay with SK-MEL-5 melanoma, 34.1%; with UACC-62 melanoma, 53.8%; with LOX IMVI melanoma, 15.6%; in the assay with SK-MEL-28 melanoma it was 16.6%.
